Source: PubChem BioAssay (National Center for Advancing Translational Sciences (NCATS))
The list is not random: actives were taken first. Their share in the collection is about 11%.
HCV inhibitor: blocks hepatitis C virus; 3.4% of 340,000 active; Potency, µM (highest dose often 41.8 µM), for the others: at the highest dose activity change, negative = inhibition, hits mostly inhibitors; AID 651820; Huh7.5.1 HCVcc-Cre infection, luciferase reporter, 44 h
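HCVcc-Cre virus at an moi near 0.5 was added right after compound to cells cultured 4 h from seeding (1,000 cells/well). Luciferase activity was determined 44 h later, 15 min after substrate addition at RT.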
Pf growth 48h: P. falciparum growth inhibition at 48 hours (one generation). P. falciparum luciferase growth in erythrocytes, 48 h. 5.9% of 310,000 active. Potency, µM (titrated, usually from 28.7 µM), for inactives: at the highest dose activity change, negative = inhibition, most hits filed as inhibitors
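A one-generation exposure of luciferase-tagged malaria parasites in RPMI 1640/Albumax erythrocyte culture, 37 C and 5% CO2. Inhibition is inferred from decreased luminescence after adding detection reagent.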
AMA1 RON2 block: AMA1-RON2 (P. falciparum) interaction inhibition. AlphaScreen AMA1-biotinylated RON2 peptide binding. 0.2% of 360,000 active. Potency, µM (highest dose often 58.2 µM), for the others: at the top dose activity change, negative = inhibition, usual class: inhibitors;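 note: 0% = vehicle wells and -100% = peptide control; nearly all actives have a fitted effect of over 45% in size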
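AMA1 (3D7) with his tag at 25 nM final met compounds first, then biotinylated RON2 peptide at 25 nM; detection used donor plus acceptor beads, 10 µg/mL apiece, read by AlphaScreen after 30 min at room temperature.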
Pf growth 96h: inhibits malaria parasite growth, 96 h; P. falciparum luciferase reporter growth, 96 h; Potency, µM (titrated, usually from 28.7 µM), for inactives: at the top dose activity change, negative = inhibition, most hits filed as inhibitors; 6.9% of 320,000 active
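Infected RBCs, 2% Hct / 0.05% parasitemia final; luciferase-reporter P. falciparum; cpd 96 h, 37 C, 5% CO2; luciferase detection reagent; luminescence.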
* hit, by the source's call; ? = inconclusive; · = no result given; [ ] = another dose, or the depositor's remark. Calls come from the whole dose curve; as a rule, active = well fitted curve in the direction sought with a large enough effect; inconclusive = small, poorly fitted or top-dose-only effect, or another doubt; inactive = no such curve, though single readings can be large; an effect the other way counts as inactive or inconclusive. Unless noted, % is set by controls: 0 for no effect and ±100 for the full control effect; potency is the fitted concentration of half-maximal effect.

SMILES | HCV inhibitor | Pf growth 48h | AMA1 RON2 block | Pf growth 96h
COC(=O)C[C@@H]1CC[C@H](NC(=O)Nc2ccc(OC)cc2)[C@@H](CO)O1 | · | · | -5.1% | ·
CCN1CCCC1CNC(=O)c1ccccc1Cl (stereo not given) | 9.1% | -12.1% | 33.4% | -15.1%
CC1CCC(NC(=O)C2CC(=O)N(c3ccc4c(c3)OCCO4)C2)CC1 (stereo not given) | -21.2% | 4.3% | 4.1% | 14.8%
O=C1N/C(=N\c2ccccn2)SC1Cc1ccccc1Cl (stereo not given) | -6.7% | ? | 33.5% | ?
CC(C)(C)c1ccc(C(=O)NCc2ccccc2)cc1 | -9.0% | 142.1% | -0.1% | 9.28µM*
O=S(=O)(Nc1cc2nc3ccccc3nc2n1Cc1ccccc1)c1ccc(Cl)cc1 | ? | 1.31µM* | -4.2% | 0.828µM*
CC(C)c1ccc(CN2CCC2(C)C(=O)Nc2cnc3ccccc3c2)cc1 (stereo not given) | · | · | -2.1% | ·
O=C(O)c1ccccc1N1C(=O)c2cccc3cccc(c23)C1=O | 28.0% | 15.2% | 13.8% | 8.28µM*
CC(Nc1c([N+](=O)[O-])c(=O)oc2ccccc12)C(Cl)c1ccccc1 (stereo not given) | -13.7% | -7.4% | -9.8% | 20.2%
FC(F)(F)c1nc2nc(Cl)c(Cl)nc2n1CCCN1CCOCC1 | · | · | 66.9% | ·
CCCCCCn1c(SCCOC)nc2c1c(=O)[nH]c(=O)n2C | 14.3% | 6.3% | 0.0% | 9.1%
COc1cccc(-c2csc(N3CCN(C(=O)Nc4ccc(Cl)cc4)CC3)n2)c1 | 11.2µM* | ? | -5.3% | 25.2%
CCCCC1CCC(C(=O)Nc2ccccc2N2CCOCC2)CC1 (stereo not given) | ? | 14.7µM* | 2.4% | ?
C#CCNC(=O)C1=C[C@H](c2csc3ccccc23)C[C@H](OCc2ccc(CO)cc2)O1 | ? | ? | -0.5% | ?
Cc1nc(N2CCN(c3ccccn3)CC2)c2c(C)c(C(=O)Nc3ccc(F)cc3F)sc2n1 | 6.4% | 8.28µM* | -2.4% | -15.2%
C[C@H]1[C@H](C)CC[C@]2(C(=O)O)CC[C@]3(C)C(=CC[C@@H]4[C@@]5(C)CC[C@H](O)C(C)(C)[C@@H]5CC[C@]43C)[C@H]12 | 0.316µM* | 4.4% | 6.3% | 36.7%
COc1ccc(Cl)cc1N1C(=O)/C(=C\c2sccc2C)N=C1SCC(=O)NC1CC1 | ? | · | 6.1% | 9.28µM*
O=C1NC(=Nc2cccc(O)c2)S/C1=C\c1cccnc1 | 1.8% | ? | 11.8% | 6.57µM*
CC(C)CCNC(=O)C(c1ccncc1)N(Cc1cccs1)C(=O)Cn1nnc(-c2ccc(F)cc2)n1 (stereo not given) | ? | 14.7µM* | 5.7% | 61.7%
COc1cc(C(C(=O)NCc2ccccc2)N(C(=O)c2snc(C(N)=O)c2N)C2CCCC2)cc(OC)c1OC (stereo not given) | -17.8% | 13.1µM* | -3.4% | 4.65µM*
O=C(N/N=C/c1ccc[nH]1)c1sc2ccccc2c1Cl | ? | ? | 4.6% | 6.57µM*
O=Cc1cccn1-c1c(C(=O)O)cnn1-c1ccccc1 | -1.8% | 15.7% | 1.3% | 10.4µM*
Cc1cc(C(=O)COC(=O)CC2Sc3ccccc3NC2=O)c(C)n1-c1cccc(C(F)(F)F)c1 (stereo not given) | ? | ? | -8.7% | -4.3%
CCOC(=O)c1sc(NC(=O)C(C)Sc2nnc(N)s2)nc1C (stereo not given) | ? | 16.3% | -5.8% | 24.5%
O=C(NCC(=O)N1CCCCCC1)c1ccc(Br)cc1 | 4.6% | 30.0% | -1.6% | 45.1%
SMILES | HCV inhibitor | Pf growth 48h | AMA1 RON2 block | Pf growth 96h
CSc1ncccc1C(=O)Nc1ccccc1N1CCOCC1 | -6.9% | · | 5.1%[11.6 µM] | ·
CC1C/C(=N/Nc2nc3ccccc3[nH]2)CC(C)(C)C1 (stereo not given) | ? | 3.7µM* | 81.1% | 2.08µM*
OCCN1CCN(C2CCC(c3ccc(F)cc3)c3ccc(F)cc32)CC1 (stereo not given) | 3.98µM* | · | -14.8% | ·
COc1ccc(O)c(CN2CCCC(C(=O)c3ccccc3SC)C2)c1 (stereo not given) | 11.2µM* | 5.22µM* | ? | 16.2%
NS(=O)(=O)c1ccc(NC(=S)Nc2ccn(Cc3cccc4ccccc34)n2)cc1 | 10µM* | ? | 40.8% | 0.0%
O=C(c1cccs1)N1CCN=C1SCc1cccnc1 | -1.5% | 5.7% | 11.9% | 66.2%
Cc1oc(-c2ccccc2Cl)nc1CN(C)C(C)c1ccon1 (stereo not given) | -2.7% | 2.1% | -4.4% | ?
